We go through 20 compounds from PubChem BioAssay (NCATS).

Records with an inconclusive call do not appear. Values without a mark were called inactive. Active and inactive are the calls of the source. The call rests on the fitted dose curve; in most records, active means well fitted inhibition curve with a large enough effect; inconclusive means small, poorly fitted or top-dose-only effect; inactive means flat fitted curve, though single readings scatter.

The test system of experiment [1] is CRL-7250. Kind of experiment: Cytotoxic Profiling of Annotated Libraries Using Quantitative High-Throughput Screening (AID 1296008). Further: nearly all actives have a fitted effect of over 60% in size. To be noted: Five cell lines viability, CellTiter-Glo ATP luminescence, 48-72 h; max response: stronger effect = lower value. The method, boiled down:
(§1)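 Cytotoxicity was measured as CellTiter-Glo ATP luminescence, read after 10 min at room temperature. Compound treatment of the cells lasted 48 or 72 hr at 37 degrees Celsius in a qHTS format.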

For experiment [2], the system named is HEK293. The experiment is described as above. To be noted: Five cell lines viability, CellTiter-Glo ATP luminescence, 48-72 h; max response: stronger effect = lower value. The method, boiled down:
as §1
On the % scale 0 is the no-effect control and ±100 the full control effect; potency means the concentration at half of the fitted maximal effect.

As to `C=C1CCCC2(C)CC3(OC)OC(=O)C(C)=C3CC12` (stereo not given), the max response in experiment [1] was 2.37%; in experiment [2], 3.93%.
As to `CC1=CC(=O)CC(C)(CO)C1(O)/C=C/C(C)O[C@@H]1O[C@H](CO)[C@@H](O)[C@H](O)[C@H]1O` (stereo not given in full), the max response is -0.153% in experiment [1] and -1.52% in experiment [2].
Turning to `O=C1C=CC(O)(/C=C/C(=O)OC[C@H]2O[C@@H](Oc3ccc(O)cc3)[C@H](O)[C@@H](O)[C@@H]2O)C=C1`, the max response was 0.651% in experiment [1] and -4.12% in experiment [2].
Regarding `O=S(=O)(Nc1ccccn1)c1ccc(N=Cc2c(O)[nH]c3ccc4ncsc4c23)cc1`, the compound was classed as inactive in experiment [1]. Besides, the max response in experiment [2] is -3.48%.
On to `O=C(Nc1ccn[nH]1)c1c(F)cccc1F`, for which the call in experiment [1] was inactive. Moreover, in experiment [2], the max response was 4.81%.
With `COc1cc(Nc2nc3c(s2)CCCC3c2ccc(F)cc2)ccc1-n1cnc(C)c1` (stereo not given), the Potency in experiment [1] is 14.6 µM (active); in experiment [2], 11.6 µM (active).
`NC(=O)[C@H]1CCS[C@@H]2C[C@]3(CCCN3C(=O)Cc3ccc(NC(=O)COc4ccc(Cl)cc4Cl)cc3)C(=O)N12`: in experiment [1], the max response was -14.3%. Moreover, in experiment [2], the Potency is 7.41 µM (active).
On to `C[C@@H]1O[C@@H](O[C@H]2[C@H](O)[C@@H](O[C@@H]3O[C@H](CO)[C@@H](O)[C@H](O[C@@H]4O[C@H](CO)[C@@H](O)[C@H](O)[C@H]4O)[C@H]3O)[C@H](O[C@H]3CC[C@@]4(C)C(=CC[C@@H]5C4CC[C@@]4(C)C5C[C@@H]5OC6(CC[C@@](C)(CO[C@@H]7O[C@H](CO)[C@@H](O)[C@H](O)[C@H]7O)O6)[C@@H](C)[C@@H]54)C3)O[C@@H]2CO)[C@H](O)[C@H](O)[C@H]1O` (stereo not given in full), for which the max response in experiment [1] was -2.4%; in experiment [2], 3.47%.
For the compound `C=C1C(=O)OC2/C=C(\CO)CC/C=C(\C=O)CC(OC(=O)CC(C)C)C12` (stereo not given), in experiment [1], the max response is -22.7%. The Potency in experiment [2] was 12.8 µM (active).
With `Cc1ccccc1NC(=O)Nc1ccc(CC(=O)N(C)[C@@H](CC(C)C)C(=O)NCC[C@H](NC(=O)[C@@H]2CCCN2S(=O)(=O)c2cc(Cl)cc(Cl)c2)C(=O)O)cc1`, the max response in experiment [1] is -22.4%. Moreover, the compound was classed as inactive in experiment [2].
On to `CC(C)=CCC[C@](C)(O)[C@H]1CC[C@]2(C)[C@@H]1[C@H](O)CC1[C@@]3(C)CC[C@H](O)C(C)(C)[C@@H]3[C@@H](O[C@@H]3O[C@H](CO)[C@@H](O)[C@H](O)[C@H]3O[C@@H]3O[C@H](CO)[C@@H](O)[C@H](O)[C@H]3O)C[C@]12C` (stereo not given in full), for which the values for the max response in experiment [1] and in experiment [2] were -7.72% and -11.9%, respectively.
With `O=C(CN1C(=O)C2(CCCC2)NCC1c1cc(F)cc(F)c1)Nc1ccc2c(c1)CC1(C2)C(=O)Nc2ncccc21` (stereo not given), in experiment [1], the call was inactive. The max response in experiment [2] was -6.98%.
For the compound `CC(=O)c1ccc(O[C@@H]2O[C@H](CO)[C@@H](O)[C@H](O)[C@H]2O)cc1`, the max response is -8.35% in experiment [1] and -8.37% in experiment [2].
For `CC(=O)O[C@H]1C[C@@](O)(C(C)C)C2[C@@H](OC(=O)c3ccc(O)cc3)C[C@@]3(C)O[C@H]3C[C@]21C` (stereo not given in full), the max response in experiment [1] is -0.746%; in experiment [2] it was -5.37%.
Regarding `C=C1CCC2C(C)(C)C(O)CCC2(C)C1CCC(C)CCOC(C)=O` (stereo not given), the call in experiment [1] was inactive. The max response in experiment [2] is -19.2%.
For `C=C1C[C@]23C[C@H]1CC[C@H]2[C@@]1(C)CCC[C@@]2(C)C(=O)O[C@@H]([C@@H]3O)[C@@H]12`, the figures for the max response in experiment [1] and in experiment [2] were -15.4% and -8.12%, respectively.
The like results for `CC(C)(C)NC(=O)[C@@H](c1cccnc1)N(C(=O)c1ccco1)c1ccc(C(C)(C)C)cc1` were, in that order, 4.34% and -16.3%.
Turning to `C[C@@H]1O[C@@H](O[C@@H]2[C@@H](O)[C@H](O[C@H]3[C@H](O[C@H]4CC[C@@]5(C)C(CC[C@]6(C)C5CC=C5[C@@H]7CC(C)(C)CC[C@]7(C(=O)O[C@@H]7O[C@H](CO)[C@@H](O)[C@H](O)[C@H]7O[C@@H]7O[C@@H](C)[C@H](O[C@@H]8O[C@@H](C)[C@H](O)[C@@H](O)[C@H]8O)[C@@H](O)[C@H]7O)CC[C@]56C)[C@@]4(C)CO)O[C@H](C(=O)O)[C@@H](O)[C@@H]3O)O[C@H](CO)[C@H]2O)[C@H](O)[C@H](O)[C@H]1O` (stereo not given in full), in experiment [1], the compound was classed as inactive. Further, in experiment [2], the max response is -2.3%.
In the case of `CCc1c(C)nc2c(-c3cnn(-c4cc(CO)ccn4)c3)c[nH]n2c1=O`, the max response in experiment [1] is -0.312%. For the same compound, in experiment [2], the result was inactive.
For the compound `CCc1cccc(CC)c1NC(=O)c1nn(C)c2c1CCc1cnc(Nc3ccc(C(=O)NC4CCN(C)CC4)cc3OC(F)(F)F)nc1-2`, the max response in experiment [1] was -0.147%. Moreover, the Potency in experiment [2] is 1.78 µM (active).
